G9a inh: qHTS Assay for Inhibitors of Histone Lysine Methyltransferase G9a | G9a H3K9 monomethylation, AlphaScreen, 2 h | Potency, µM (highest dose often 102 µM), for inactives: at the top dose activity, negative = inhibition, most hits filed as inhibitors | 350,000 tested, 8.8% active | AID 504332, 2011; note: potency is the fitted concentration of half-maximal effect; % is set by controls: 0 for no effect and ±100 for the full control effect; nearly all actives have a fitted effect of over 75% in size
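Methyltransferase reactions run at room temperature for 2 h (20 nM enzyme, 500 nM biotin-H3K9 peptide, 20 uM SAM) after a 15 min compound preincubation; product detected by AlphaScreen beads and anti-H3K9me1 antibody.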
HP1b binding inh: HTS for Inhibitors of HP1-beta Chromodomain Interactions with Methylated Histone Tails. Potency, µM (highest dose often 114 µM), inactives show at the top dose activity change, negative = inhibition, actives largely listed as inhibitors. AlphaScreen HP1-beta / biotin-H3K9me3 peptide binding. Chromobox protein homolog 1 (Homo sapiens), P83916. 390,000 tested, 0.56% active; note: potency is the fitted concentration of half-maximal effect; nearly all actives have a fitted effect of over 70% in size
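AlphaScreen: HP1-beta (50 nM) preformed 30 min with biotin-H3(1-18)K9me3 peptide (50 nM) in PBS pH 7.4, 0.01% Tween-20. Compound added for 30 min at RT, then streptavidin donor/nickel chelate acceptor beads (10 ug/mL) for 30 min.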
CtBP-E1A inh: qHTS Assay for Inhibitors of the CtBP/E1A Interaction; CtBP / adenovirus E1A interaction (AlphaScreen); AlphaScreen GST-E1A/His-CtBP binding, 1536-well; stronger effect = lower value; activity change, % (concentration not given with the values); 340,000 tested, 0.49% active; in the data active = activity change below about -65%; inconclusive = mostly about -30% to -63%; note: % is set by controls: 0 for no effect and ±100 for the full control effect
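Steps: dispense buffer (Tris pH 8.0, NaCl 300 mM, TCEP 1 mM, BSA, Tween 20); add 5X protein mix (GST-E1A, His-CtBP, 125 nM each); pin 23 nL compound; 2 h at 37 °C, dark; add 5X beads (50 ug/mL); 1 h; read.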
Six1-Eya2 blk: qHTS Assay for Inhibitors of the Six1/Eya2 Interaction; Homeobox protein SIX1 (Homo sapiens) + Protein phosphatase EYA2 (Homo sapiens), …; AlphaScreen GST-Six1/His-Eya2 binding, biochemical; stronger effect = lower value; activity change, % (no concentration beside the values); AID 651725, 2012; 360,000 tested, 0.56% active; in the data active = activity change below about -65%; inconclusive = mostly about -30% to -63%; note: % is set by controls: 0 for no effect and ±100 for the full control effect
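AlphaScreen luminescence read after one hour at 37 °C in darkness. Pin-transferred compounds met GST-Six1 and His-Eya2 protein (5X stock 250 nM/500 nM) plus glutathione donor and Ni-chelate acceptor beads (5X, 50 ug/mL).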
JMJD2A Tudor: qHTS Assay for Inhibitors of JMJD2A-Tudor Domain. AlphaScreen JMJD2A-Tudor / H3K4me3 peptide binding. 390,000 tested, 4.4% active. Potency, µM (doses to about 114 µM), inactives show at the top dose activity change, negative = inhibition, most hits filed as inhibitors. Lysine-specific demethylase 4A (Homo sapiens), O75164; note: potency is the fitted concentration of half-maximal effect; % is set by controls: 0 for no effect and ±100 for the full control effect; nearly all actives have a fitted effect of over 50% in size
BAZ2B inh: qHTS Assay for Inhibitors of BAZ2B | Bromodomain adjacent to zinc finger domain protein 2B (Homo sapiens), Q9UIF8 | 360,000 tested, 4.4% active | AlphaScreen BAZ2B-H3K14Ac peptide displacement | Potency, µM (doses to about 114 µM), for inactives: at the highest dose activity change, negative = inhibition, most hits filed as inhibitors; note: potency is the fitted concentration of half-maximal effect; % is set by controls: 0 for no effect and ±100 for the full control effect; nearly all actives have a fitted effect of over 60% in size
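AlphaScreen displacement: compounds (up to 110uM) incubated 30 min at room temperature with a preformed 50 nM BAZ2B/50 nM biotinylated H3K14Ac peptide complex in PBS pH 7.4 with Tween-20. Donor and acceptor beads at 10 ug/mL final added, 20 min light-protected before reading.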
Numbers without * were called inactive; [ ] = remark or other dose. In the library only some 10% were active in any assay of this set; here they are far more common. Unless noted, calls come from the whole dose curve; as a rule, active = well fitted inhibition curve with a large enough effect; inconclusive = small, poorly fitted or top-dose-only effect; inactive = no such curve, though single readings can be large or run the other way.

`CCC(=O)c1ccc(OCC(=O)NCc2ccccc2CN2CCCC2)cc1` gave HP1b binding inh 31.1%, CtBP-E1A inh -0.8, Six1-Eya2 blk -2.3 and JMJD2A Tudor -0.7%.
Screening COc1ccc(NC(=O)CS(=O)CC(=O)Nc2ccc(-n3cnnn3)c(C)c2)cc1 (centres undefined) returned G9a inh -2.4%, HP1b binding inh 19.7%, CtBP-E1A inh 4.8, Six1-Eya2 blk 2.1, JMJD2A Tudor 3.6% and BAZ2B inh 4.7%.
`N#Cc1nc(COc2ccccc2F)oc1NCCCn1ccnc1` gave G9a inh 31.6µM*, HP1b binding inh 30.6%, CtBP-E1A inh -75.5*, Six1-Eya2 blk inconclusive, JMJD2A Tudor inconclusive and BAZ2B inh inconclusive.
`Cc1ccc(C(=O)NCCCn2ccnc2)cn1` gave G9a inh -5.5%, HP1b binding inh 10.6%, CtBP-E1A inh -1.7, Six1-Eya2 blk -5.3, JMJD2A Tudor 5.1% and BAZ2B inh 50.1µM*.
COc1cc(/C=N/N=C2/SCC(=O)N2c2ccc(O)cc2)ccc1O was read as G9a inh -17.2%, HP1b binding inh -10.4%, CtBP-E1A inh 0.0, Six1-Eya2 blk -2.9, JMJD2A Tudor 8.91µM* and BAZ2B inh -9.8%.
N#Cc1c(-c2ccncc2)cc(-c2ccc(F)cc2)nc1N was read as G9a inh 36.6%, HP1b binding inh 42.4%, CtBP-E1A inh -17.3, Six1-Eya2 blk -15.9, JMJD2A Tudor -3.1% and BAZ2B inh 8.4%.
CCCCNc1c(-c2ccc(SC(C)CC)c(OC)c2)nc2ccc(C)cn12 (centres undefined) was read as G9a inh -4.7%[2.33 µM], HP1b binding inh 7.1%, CtBP-E1A inh -10.8, Six1-Eya2 blk -9.5, JMJD2A Tudor inconclusive and BAZ2B inh 50.1µM*.
`Cc1cccc(/N=C/c2c(C)[nH]n(-c3ccccc3)c2=O)n1` gave G9a inh inconclusive, HP1b binding inh 41.6%, CtBP-E1A inh 0.8, Six1-Eya2 blk -3.0, JMJD2A Tudor -2.9%[11.4 µM] and BAZ2B inh inconclusive.
CCOC(=O)Cn1nc(-c2ccccc2)c(-c2ccccc2)nc1=O was read as G9a inh 12.4%[0.501 µM], HP1b binding inh 13.6%, CtBP-E1A inh 0.7, Six1-Eya2 blk 3.0, JMJD2A Tudor -12.0% and BAZ2B inh -5.6%.
`COc1ccc(-c2nncnn2)cc1` gave G9a inh inconclusive, HP1b binding inh -38.7%, CtBP-E1A inh -0.7, Six1-Eya2 blk 3.8, JMJD2A Tudor inconclusive and BAZ2B inh 44.7µM*.
`Cc1ccc2nc(N(CCN(C)C)C(=O)/C=C/c3cccs3)sc2c1` gave G9a inh -4.8%[59 µM], HP1b binding inh 22.3%, CtBP-E1A inh -7.1, Six1-Eya2 blk 0.5, JMJD2A Tudor -12.1% and BAZ2B inh -1.0%.
Screening CCN(CC)c1ccc(O)c(C=Nc2ccc(C)c(C)c2)c1 returned G9a inh -47.9%, HP1b binding inh 31.1%, CtBP-E1A inh 0.1, Six1-Eya2 blk 6.8, JMJD2A Tudor 8.3% and BAZ2B inh -28.5%.
Screening O=C(c1cccc(Cl)c1)C1CCCN(C(=O)c2ccoc2)C1 (centres undefined) returned G9a inh -40.1%, HP1b binding inh 46.1%, CtBP-E1A inh -12.4, Six1-Eya2 blk -0.3, JMJD2A Tudor 7.4% and BAZ2B inh -1.0%.
For CCC(C)N(C(=O)COC(=O)c1nc2nc(C)cc(C)n2n1)C1CCS(=O)(=O)C1 (centres undefined) the results were G9a inh 15.8µM*, HP1b binding inh 27.7%, CtBP-E1A inh 0.0, Six1-Eya2 blk 4.5, JMJD2A Tudor -1.4% and BAZ2B inh -4.1%.
For O=C(O)c1ccc(COc2ccc3ccccc3c2/C=C2/NC(=O)N(c3ccccc3)C2=O)cc1 the results were HP1b binding inh 8.2%, CtBP-E1A inh -9.9, Six1-Eya2 blk -6.2, JMJD2A Tudor -35.1% and BAZ2B inh -35.8%.
CC1=NN(c2ccccc2)C(=O)/C1=C\N(O)c1ccccc1 was read as HP1b binding inh 29.8%, Six1-Eya2 blk -0.9, JMJD2A Tudor inconclusive and BAZ2B inh -10.6%.
c1ccc(-c2ccccc2OCCCCN2CCCCC2)cc1 was read as G9a inh 12.6µM*, HP1b binding inh -32.9%, CtBP-E1A inh 7.8, Six1-Eya2 blk 1.5, JMJD2A Tudor 39.8µM* and BAZ2B inh 79.4µM*.
Screening CN(C)c1ccc(NC(=O)CSc2nnc(C3CCCCC3)n2N)cc1 returned G9a inh 39.8µM*, HP1b binding inh 19.0%, CtBP-E1A inh -2.1, Six1-Eya2 blk -12.0, JMJD2A Tudor inconclusive and BAZ2B inh inconclusive.
COc1cc(-c2nnc3n(CCc4ccccc4)c(=O)c4ccccc4n23)cc(OC)c1OC was read as G9a inh 17.8µM*, HP1b binding inh 15.7%, CtBP-E1A inh 0.2, Six1-Eya2 blk -2.0, JMJD2A Tudor 0.0% and BAZ2B inh 7.3%.
For O=C(O)c1ccccc1NS(=O)(=O)c1ccc(N/N=C/c2cccc(O)c2O)c([N+](=O)[O-])c1 the results were HP1b binding inh inconclusive, CtBP-E1A inh 13.7, Six1-Eya2 blk inconclusive and JMJD2A Tudor 20µM*.
For COc1ccc(NC(=O)c2cc(S(=O)(=O)NCCC3=CCCCC3)ccc2F)cc1 the results were G9a inh -1.4%[59 µM], HP1b binding inh 42.3%, JMJD2A Tudor -11.3% and BAZ2B inh -1.8%.
Screening COCCN1C(=O)C(=O)/C(=C(/O)c2ccc3c(c2)OCCO3)C1c1ccc(C(=O)OC)cc1 (centres undefined) returned G9a inh inconclusive, HP1b binding inh -7.8%, CtBP-E1A inh 1.2, Six1-Eya2 blk 12.7, JMJD2A Tudor 44.7µM* and BAZ2B inh inconclusive.
For COc1ccc(C(N)c2csc(Nc3nncc4ccccc34)n2)cc1 (centres undefined) the results were CtBP-E1A inh -1.7 and Six1-Eya2 blk 1.5.
For O=C(Nc1nc2ccccc2n1CCN1CCCCC1)C1CCCCC1 the results were G9a inh 24.4%[12.7 µM], HP1b binding inh 7.0%, CtBP-E1A inh -3.0, Six1-Eya2 blk 5.9, JMJD2A Tudor -31.6% and BAZ2B inh inconclusive.
For CCC(=O)NC(c1ccco1)c1cc(Cl)c2c(c1O)NCCC2 (centres undefined) the results were JMJD2A Tudor 56.2µM*.
